This is part of a sample that, as a whole, favours compounds with a hit. Of some 83,000 tested, about 20% had one in any assay.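 Compound tested at a single concentration for 48 hours in 96-well plates; a percent growth value below 10 was scored as active.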 The source made the active and inactive calls.
Tests used:
Assay in all cases: NCI-60 one-dose screen, 48 h (100 = growth as untreated, 0 = no growth, -100 = all killed)
Settings in all cases: 10 µM unless noted
SR leukemia = system: SR leukemia
RPMI-8226 leukemia = system: RPMI-8226 leukemia
OVCAR-8 ovarian = system: OVCAR-8 ovarian
OVCAR-5 ovarian = system: OVCAR-5 ovarian
OVCAR-4 ovarian = system: OVCAR-4 ovarian
SK-OV-3 ovarian = system: SK-OV-3 ovarian
IGROV1 ovarian = system: IGROV1 ovarian
OVCAR-3 ovarian = system: OVCAR-3 ovarian
HS 578T breast = system: HS 578T breast
NCI/ADR-RES ovarian = system: NCI/ADR-RES ovarian

Measured: growth

CC(C)C[C@H](NC(=O)[C@@H](Cc1ccccc1)n1ccc(Nc2ccccc2)cc1=O)B(O)O
active: RPMI-8226 leukemia -16% | OVCAR-8 ovarian 8.16% | IGROV1 ovarian -35.1% | OVCAR-3 ovarian -61%
inactive: SR leukemia 21% | OVCAR-5 ovarian 16% | OVCAR-4 ovarian 33.9% | SK-OV-3 ovarian 46.1% | HS 578T breast 22.8% | NCI/ADR-RES ovarian 75%

Clc1ccc([I+]c2ccc(Cl)cc2Cl)c(Cl)c1
active: RPMI-8226 leukemia -25.7% | OVCAR-8 ovarian -1.2% | OVCAR-5 ovarian -25.9% | OVCAR-4 ovarian 0.221% | OVCAR-3 ovarian -75.5%
inactive: SR leukemia 22.8% | SK-OV-3 ovarian 96.7% | IGROV1 ovarian 39.7% | HS 578T breast 79% | NCI/ADR-RES ovarian 79.4%

COc1cc(-n2nc(C(=O)Nc3ccc(C(=O)O)cc3)nc2-c2ccccc2)cc(OC)c1OC
inactive: SR leukemia 118% | RPMI-8226 leukemia 108% | OVCAR-8 ovarian 86.3% | OVCAR-5 ovarian 86.3% | OVCAR-4 ovarian 110% | SK-OV-3 ovarian 64.3% | IGROV1 ovarian 51% | OVCAR-3 ovarian 94.4% | HS 578T breast 97.5% | NCI/ADR-RES ovarian 89.1%

O=C(CCl)NCCNc1nccc(Nc2ccc(S(=O)(=O)Nc3ccccn3)cc2)n1
inactive: SR leukemia 19.4% | RPMI-8226 leukemia 14.8% | OVCAR-8 ovarian 32.7% | OVCAR-5 ovarian 15.7% | OVCAR-4 ovarian 29.4% | SK-OV-3 ovarian 61.9% | HS 578T breast 73.1% | NCI/ADR-RES ovarian 46.5%
active: IGROV1 ovarian 8.94% | OVCAR-3 ovarian -6.7%

O=C1c2ccccc2C(=O)c2c(N=Nc3sc(=O)[nH]c3S)cccc21
inactive: SR leukemia 85% | RPMI-8226 leukemia 90.2% | OVCAR-8 ovarian 94.9% | OVCAR-5 ovarian 129% | OVCAR-4 ovarian 95.3% | SK-OV-3 ovarian 117% | IGROV1 ovarian 94.1% | OVCAR-3 ovarian 89.1% | HS 578T breast 90.3% | NCI/ADR-RES ovarian 98.8%

CC/C=C\C[C@H](O)C/C=C1/C(=O)C(Cl)=C[C@@H]1C/C=C\CCCC(=O)O
inactive: SR leukemia 10.9% | RPMI-8226 leukemia 14.7% | OVCAR-8 ovarian 10.9% | OVCAR-5 ovarian 97.1% | OVCAR-4 ovarian 63.2% | SK-OV-3 ovarian 99.7% | IGROV1 ovarian 82.7% | OVCAR-3 ovarian 28.9% | HS 578T breast 75.9% | NCI/ADR-RES ovarian 57.1%

O=C(Nc1ccc(Br)c(Cl)c1)c1cc(F)ccc1O
active: SR leukemia 0.366% | RPMI-8226 leukemia -16.1% | OVCAR-8 ovarian 6.78% | SK-OV-3 ovarian 3.58% | NCI/ADR-RES ovarian 6.11%
inactive: OVCAR-5 ovarian 24.4% | OVCAR-4 ovarian 12.4% | IGROV1 ovarian 16.2% | OVCAR-3 ovarian 12.1% | HS 578T breast 17.4%

CCN(C(=O)c1cc2ccccc2[nH]1)[C@H]1CCC[C@@H](NCc2ccc(OC)cc2)C1
inactive: SR leukemia 69.2% | RPMI-8226 leukemia 86% | OVCAR-8 ovarian 100% | OVCAR-5 ovarian 85.5% | OVCAR-4 ovarian 83.3% | SK-OV-3 ovarian 96.6% | IGROV1 ovarian 85.4% | OVCAR-3 ovarian 89.6% | HS 578T breast 89.3% | NCI/ADR-RES ovarian 88.4%

COc1ccc(-c2nc3sccn3c2-c2ccnc(NCCNS(=O)(=O)c3ccc(C(F)(F)F)cc3)n2)cc1
active: RPMI-8226 leukemia 8.83% | OVCAR-8 ovarian 7.86% | OVCAR-3 ovarian 2.1% | NCI/ADR-RES ovarian 9.11%
inactive: SR leukemia 11.6% | OVCAR-5 ovarian 59% | OVCAR-4 ovarian 15.9% | SK-OV-3 ovarian 29.6% | IGROV1 ovarian 16.2% | HS 578T breast 41%

CC/C=C\C[C@H]1C/C=C2/C(=O)C(Cl)=C[C@@H]2C/C=C\CCCC(=O)O1
inactive: HS 578T breast 17.6%
active: SR leukemia -2.48% | RPMI-8226 leukemia -14.1% | OVCAR-8 ovarian 3.57% | OVCAR-5 ovarian -25% | OVCAR-4 ovarian -37.8% | SK-OV-3 ovarian -6.42% | IGROV1 ovarian -41.7% | OVCAR-3 ovarian -96.1% | NCI/ADR-RES ovarian 6.27%

CN=S(=O)(NC(=O)c1ccc(Cl)cc1Cl)c1ccc(Br)s1 (stereo not given)
inactive: SR leukemia 94.3% | RPMI-8226 leukemia 98% | OVCAR-8 ovarian 97.6% | OVCAR-5 ovarian 95.3% | OVCAR-4 ovarian 103% | SK-OV-3 ovarian 111% | IGROV1 ovarian 101% | OVCAR-3 ovarian 109% | HS 578T breast 97.8% | NCI/ADR-RES ovarian 99.3%

CCOC(=O)C1=C(CSC(=S)N(C2CCCCC2)C2CCCCC2)N(C)C(=O)NC1c1ccccc1 (stereo not given)
inactive: SR leukemia 29.9% | RPMI-8226 leukemia 35.8% | OVCAR-8 ovarian 49.2% | OVCAR-5 ovarian 92% | OVCAR-4 ovarian 45% | SK-OV-3 ovarian 71.4% | IGROV1 ovarian 56.3% | OVCAR-3 ovarian 56.1% | HS 578T breast 80.7% | NCI/ADR-RES ovarian 64%

COc1ccc(/C=C/C(=O)c2ccc(B(O)O)cc2)cc1O
inactive: SR leukemia 19.6% | OVCAR-8 ovarian 89.9% | OVCAR-5 ovarian 88.2% | OVCAR-4 ovarian 114% | SK-OV-3 ovarian 82.7% | IGROV1 ovarian 56.2% | OVCAR-3 ovarian 58.5% | HS 578T breast 70.7% | NCI/ADR-RES ovarian 92.3%
active: RPMI-8226 leukemia 6.12%

O=C(Cc1c(F)cccc1Cl)Nc1ccc(S(=O)(=O)Nc2ncccn2)cc1
active: IGROV1 ovarian -23.2%
inactive: SR leukemia 52% | RPMI-8226 leukemia 70.4% | OVCAR-8 ovarian 113% | OVCAR-5 ovarian 103% | OVCAR-4 ovarian 101% | SK-OV-3 ovarian 102% | OVCAR-3 ovarian 109% | HS 578T breast 111% | NCI/ADR-RES ovarian 108%

COc1ccc(C2=NN(c3ccc(S(N)(=O)=O)cc3)C(c3cn(-c4ccccc4)nc3-c3ccc(Cl)cc3)C2)cc1 (stereo not given)
inactive: SR leukemia 77.9% | RPMI-8226 leukemia 78% | OVCAR-8 ovarian 91.1% | OVCAR-5 ovarian 114% | OVCAR-4 ovarian 107% | SK-OV-3 ovarian 97.7% | IGROV1 ovarian 105% | OVCAR-3 ovarian 92.4% | HS 578T breast 109% | NCI/ADR-RES ovarian 90.1%

CCOC(=O)C1=C(C)NC(=O)NC1c1ccc(OCC(=O)N/N=C/c2ccc(Cl)cc2)cc1 (stereo not given)
inactive: SR leukemia 68.7% | RPMI-8226 leukemia 90.1% | OVCAR-8 ovarian 95.2% | OVCAR-5 ovarian 87.9% | OVCAR-4 ovarian 95.1% | SK-OV-3 ovarian 88.9% | IGROV1 ovarian 94.9% | OVCAR-3 ovarian 99.8% | HS 578T breast 86.6% | NCI/ADR-RES ovarian 106%

COc1cc(C(=O)CCCl)ccc1O
inactive: SR leukemia 96.9% | RPMI-8226 leukemia 92% | OVCAR-8 ovarian 102% | OVCAR-5 ovarian 92.7% | OVCAR-4 ovarian 98.8% | SK-OV-3 ovarian 111% | IGROV1 ovarian 104% | OVCAR-3 ovarian 102% | HS 578T breast 101% | NCI/ADR-RES ovarian 94.6%

CC(=O)Nc1ccc(S(=O)(=O)N2C(=O)CCC2C(=O)Nc2ccc(Br)cc2)cc1 (stereo not given)
inactive: SR leukemia 16.9% | RPMI-8226 leukemia 10.1% | OVCAR-8 ovarian 47.5% | OVCAR-5 ovarian 77.5% | OVCAR-4 ovarian 25.5% | SK-OV-3 ovarian 69.2% | IGROV1 ovarian 37.4% | OVCAR-3 ovarian 24.4% | HS 578T breast 56.6% | NCI/ADR-RES ovarian 41.8%

O=S(=O)(NCCNc1cc(-c2cn(-c3ccccc3)nc2-c2ccccc2)ccn1)c1ccc(F)cc1
inactive: SR leukemia 79.3% | RPMI-8226 leukemia 72.5% | OVCAR-8 ovarian 83% | OVCAR-5 ovarian 106% | OVCAR-4 ovarian 85.6% | SK-OV-3 ovarian 92.1% | IGROV1 ovarian 98% | OVCAR-3 ovarian 94.7% | HS 578T breast 87.3% | NCI/ADR-RES ovarian 81.3%

CCN(Cc1ccc(CN(CC)C(=O)C(Cl)(Cl)Cl)cc1)C(=O)C(Cl)(Cl)Cl
inactive: SR leukemia 32.8% | RPMI-8226 leukemia 32.5% | OVCAR-8 ovarian 89.6% | OVCAR-5 ovarian 101% | OVCAR-4 ovarian 74.7% | SK-OV-3 ovarian 91.2% | IGROV1 ovarian 94.9% | OVCAR-3 ovarian 74.4% | HS 578T breast 89.7% | NCI/ADR-RES ovarian 86.6%

Cc1ccc(Oc2nc3ccccc3cc2-c2nnc(Cn3c(COc4ccccc4)nc4ccccc43)o2)cc1
inactive: OVCAR-8 ovarian 25.5% | OVCAR-5 ovarian 87.7% | OVCAR-4 ovarian 53.9% | SK-OV-3 ovarian 77.3% | IGROV1 ovarian 37.8% | OVCAR-3 ovarian 35.7% | HS 578T breast 72.4% | NCI/ADR-RES ovarian 34.6%
active: SR leukemia -7.62% | RPMI-8226 leukemia -4.32%

ClC1=C(Cl)C(Cl)=C(Cl)C1=Cc1ccc(Cl)cc1Cl
inactive: SK-OV-3 ovarian 38.5% | HS 578T breast 11.6%
active: SR leukemia 2.92% | RPMI-8226 leukemia -10.7% | OVCAR-8 ovarian 2.92% | OVCAR-5 ovarian 8.75% | OVCAR-4 ovarian 5.94% | IGROV1 ovarian 7.32% | OVCAR-3 ovarian -83.7% | NCI/ADR-RES ovarian -34.8%

COc1cc(NC(=O)c2cc3ccccc3nc2Nc2ccc(F)cc2)cc(OC)c1OC
inactive: SR leukemia 35.7% | RPMI-8226 leukemia 29.8% | OVCAR-8 ovarian 43.3% | OVCAR-5 ovarian 68.8% | OVCAR-4 ovarian 47.7% | SK-OV-3 ovarian 72.8% | IGROV1 ovarian 54.5% | OVCAR-3 ovarian 36.2% | HS 578T breast 75.5% | NCI/ADR-RES ovarian 39.7%

O=S(=O)(NCCNc1nccc(-c2c(-c3ccccc3)nc3sccn23)n1)c1ccc(O)cc1
inactive: SR leukemia 18.2% | RPMI-8226 leukemia 52.8% | OVCAR-8 ovarian 40.8% | OVCAR-5 ovarian 87.1% | OVCAR-4 ovarian 56.5% | SK-OV-3 ovarian 65.3% | IGROV1 ovarian 22% | OVCAR-3 ovarian 38.9% | HS 578T breast 64.6% | NCI/ADR-RES ovarian 85.5%

CCNc1nc(N2CC(=O)Nc3cc(OC)ccc32)c2ccccc2n1
inactive: SR leukemia 24.3% | RPMI-8226 leukemia 27.3% | OVCAR-8 ovarian 18.1% | OVCAR-5 ovarian 20% | OVCAR-4 ovarian 20.4% | SK-OV-3 ovarian 27.4% | IGROV1 ovarian 14.3%
active: OVCAR-3 ovarian -16.8% | HS 578T breast 7.61% | NCI/ADR-RES ovarian 0.157%

CC/C=C\C/C=C\C[C@H]1C/C=C2/C(=O)C=C[C@H]2C/C=C\CCC(=O)O1
active: SR leukemia 4.9% | RPMI-8226 leukemia 4.52% | OVCAR-8 ovarian 0.0569% | IGROV1 ovarian 3.81% | OVCAR-3 ovarian -12.1%
inactive: OVCAR-5 ovarian 25.4% | OVCAR-4 ovarian 42.6% | SK-OV-3 ovarian 31.3% | HS 578T breast 40.2% | NCI/ADR-RES ovarian 17.9%

CC(=O)Oc1cccc(OC(C)=O)c1OC(C)=O
inactive: SR leukemia 89.6% | RPMI-8226 leukemia 105% | OVCAR-8 ovarian 106% | OVCAR-5 ovarian 99.9% | OVCAR-4 ovarian 105% | SK-OV-3 ovarian 87% | IGROV1 ovarian 101% | OVCAR-3 ovarian 111% | HS 578T breast 107% | NCI/ADR-RES ovarian 108%
